Sampled rows, rich in hits. Any-hit rate of the full collection: about 5.9%.
ABHD5 PLIN5 PPI = ABHD5-PLIN5 interaction inhibitors, primary screen, cell lysate, split luciferase complementation, luminescence; Split G. princeps luciferase complementation, 4 h; inhibition, % at 4 µM; actives 0.78% (n = 360,000); Perilipin-5 (Homo sapiens) + 1-acylglycerol-3-phosphate O-acyltransferase ABHD5 (Homo …;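 active means inhibition above the mean inhibition across every tested compound plus 3 SD, cut at about 22% in these data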;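 further: 0% = DMSO only wells and the 100% control is not disclosed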
rCAG binder = binders of r(CAG) RNA repeats, primary screen, biochemical, fluorescence. r(CAG) RNA repeat, TO-PRO-1 dye displacement fluorescence. inhibition, % at 3 µM. AID 651821, 2012. actives 1.3% (n = 370,000);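 active means inhibition above the plate cutoff, the mean of all test compounds on that plate plus 3 SD, cut at about 35% in these data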;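 further: 0% = DMSO alone and 100% = 100 µM mitoxantrone as full dye displacement; higher means more dye released from RNA so lower well fluorescence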
Rtt109 HAT inh = inhibitors of C. albicans Rtt109/Vps75 HAT, primary screen, biochemical, ThioGlo CoA-SH fluorescence, plate reader; actives 0.16% (n = 330,000); inhibition, % at 34.9 µM; purified Rtt109/Vps75, 4 h;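 active means inhibition of at least 50% in every replicate; inconclusive means best replicate reaches 50% inhibition but some replicates fall short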
Target sequence (Q5AAJ8 whole entry, looked up): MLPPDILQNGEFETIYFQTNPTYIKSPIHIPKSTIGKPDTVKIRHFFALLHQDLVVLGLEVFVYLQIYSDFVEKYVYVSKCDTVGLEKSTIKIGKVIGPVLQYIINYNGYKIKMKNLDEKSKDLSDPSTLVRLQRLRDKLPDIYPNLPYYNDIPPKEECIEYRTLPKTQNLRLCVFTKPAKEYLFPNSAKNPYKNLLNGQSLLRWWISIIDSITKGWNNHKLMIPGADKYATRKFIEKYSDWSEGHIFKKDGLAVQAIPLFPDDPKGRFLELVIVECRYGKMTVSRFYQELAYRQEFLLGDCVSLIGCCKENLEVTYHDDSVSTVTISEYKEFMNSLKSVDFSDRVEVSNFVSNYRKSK
ALR inh = inhibitors of human ALR sulfhydryl oxidase, primary screen, biochemical, H2O2 detection, HRP-luminol luminescence, single point | AID 485317, 2010 | FAD-linked sulfhydryl oxidase ALR (Homo sapiens), P55789 | actives 3.8% (n = 290,000) | inhibition, % (concentration not given with the values) | purified ALR, DTT oxidation;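 active means mean replicate inhibition above about 79%, with every replicate also reaching it, limit read from the data; inconclusive means only one of the two criteria met; inactive means mean below limit and not every replicate reaching it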
Target sequence (P55789 whole entry, looked up): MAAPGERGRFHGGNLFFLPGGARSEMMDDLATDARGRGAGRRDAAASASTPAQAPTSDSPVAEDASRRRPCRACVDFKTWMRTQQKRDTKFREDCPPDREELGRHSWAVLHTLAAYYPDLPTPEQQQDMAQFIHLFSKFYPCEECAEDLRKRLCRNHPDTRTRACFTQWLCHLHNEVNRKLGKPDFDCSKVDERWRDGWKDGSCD
LANA-H2A inh = blockers of LANA interaction with H2A/H2B – biochemical, FP readout, HTS, primary screen; inhibition, % (no concentration beside the values); cell-free LANA-H2A/H2B peptide, fluorescence polarization; actives 0.6% (n = 320,000); Protein LANA1 (Human herpesvirus 8 type P (isolate GK18)), Q9QR71; in the data active means inhibition mostly above about 10%, no sharp cut-off; inactive means mostly below about 6.7%
PRMT1 FP inh = PRMT1 methyltransferase inhibitors, primary screen, biochemical, fluorescence polarization; Protein arginine N-methyltransferase 1 (Homo sapiens), Q99873; recombinant PRMT1, activity-based probe fluorescence polarization; inhibition, % at 2.79 µM; actives 1.3% (n = 370,000); AID 652257, 2013;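 active means inhibition above about 21% made by adding two undisclosed values, limit read from the data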
ABHD5-PLIN5 conf = ABHD5-PLIN5 interaction inhibitors, confirmation, biochemical, luminescence; shares compounds with ABHD5 PLIN5 PPI; inhibition, % at 4 µM; actives 67% (n = 2,200); AID 651612, 2012; in the data active means inhibition above about 23%;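 further: 0% = DMSO vehicle wells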
HNF4 counter = HNF4 dimerization inhibitors, counter-screen for ABHD5-PLIN5 interaction inhibitor project, biochemical, split-luciferase complementation, luminescence | actives 77% (n = 2,200) | inhibition, % at 4 µM | shares compounds with ABHD5 PLIN5 PPI;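 active means mean inhibition across replicate wells exceeding the computed hit threshold, cut at about 13% in these data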;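 further: light from luciferase halves that rejoin when HNF4 fusion proteins dimerize; 0% = DMSO only wells and the 100% control is not given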
Numbers without * were called inactive; ? = inconclusive; · = not tested or not shown; ! = not active in a repeat.

SMILES	ABHD5 PLIN5 PPI	rCAG binder	Rtt109 HAT inh	ALR inh	LANA-H2A inh	PRMT1 FP inh	ABHD5-PLIN5 conf	HNF4 counter
O=C(CC1C(=O)NCCN1Cc1ccoc1)NCCc1ccc(Cl)cc1 (stereo not drawn)	38*	0	9	2	-5	-2	20	16*
Cc1[nH]c(=O)c(C#N)c2c1CCCC2	1	2	1	-14	-11	-1	·	·
CCOCC(=O)NC(=O)N1C[C@H]2CON(C)[C@H]2C[C@H]1c1ccc(OC)cc1	·	2	·	·	·	0	·	·
C[C@@H](c1ccccc1)N1C[C@H]2CCCN2c2cc(Br)ccc2S1(=O)=O	-10	5	0	·	·	-1	·	·
COC1=C[C@H](C(=O)N[C@H]2CCCC[C@@H]2NC(C)=O)[C@H](C)[C@@H](c2ccccc2)CC1=O	·	7	·	·	·	-3	·	·
O=C(Cc1ccccc1F)Nc1nnc(-c2cccnc2)s1	·	5	·	·	·	-1	·	·
O=C(/C=C/c1ccncc1)c1ccc(NC(=O)c2ccccc2F)cc1	95*	·	2	·	4	·	·	·
CCOC(=O)C1(C(=O)OCC)COC(=O)C1CN1Cc2cc3ccccc3nc2C1 (stereo not drawn)	46*	10	·	·	·	23*	29*	89*
CC(C)C[C@H]1CNC(=S)N1C[C@H]1CCCN1C[C@H](Cc1ccc(O)cc1)N1C[C@H](Cc2ccc(O)cc2)N(CCc2ccccc2)C1=S	23*	17	·	·	·	-1	8	2
Cc1cc(-c2nnc(SCC(=O)Nc3ccccn3)o2)no1	8	-1	2	42	-5	10	·	·
CC1(Cc2ccccc2OC(F)(F)F)C(=O)Nc2c(Cl)ccc(Cl)c21 (stereo not drawn)	-3	-3	·	·	·	1	·	·
Cc1cc(C)c2sc(N(CCCN(C)C)C(=O)c3ccc(Br)s3)nc2c1	23*	8	6	-4	8	-2	17	9
CC(=O)OC[C@]12CC[C@H]3[C@@](C)(CC[C@H]4C(C)(C)CCC[C@]34C)[C@@H]1C[C@H](C1=CC(=O)O[C@H]1OC(C)=O)O2	·	·	·	7	1	·	·	·
CN(c1cccnc1)c1ccc(NC(=O)Cc2c[nH]c3ccccc23)cc1-c1cccnc1F	·	12	·	·	·	2	·	·
COc1cccc(NC(=O)CCc2nnc3ccc(NCc4ccco4)nn23)c1	29*	6	2	3	-5	2	8	9
CC1(C)Cc2c(c(-c3ccco3)nc3sc4c(NCCCO)ncnc4c23)CO1	33*	12	10	15	1	18	20	23*
COc1ccc(C(=O)CC(SCC(NC(C)=O)C(=O)O)c2ccc(Cl)cc2)cc1OC (stereo not drawn)	38*	7	-3	92*	0	12	24*	20*
Cc1c(NC2=C(Cl)C(=O)N(c3ccccc3)C2=O)c(=O)n(-c2ccccc2)n1C	-3	5	8	34	6	2	·	·
O=C(/C=C/c1cccc(OCc2ccccc2)c1)c1cccnc1	36*	-3	0	-4	4	5	61*	70*
CN1OC[C@@H]2CN(C(=O)CCc3ccccc3)[C@H](c3cccc(-c4ccc(C#N)cc4)c3)C[C@@H]21	3	1	3	·	·	-2	·	·
Cc1cc(C)c(C#N)c(Sc2nc(C)c([N+](=O)[O-])c(C)c2C#N)n1	31*	5	·	·	·	0	36*	27*
COc1ccc(OCc2n(CC(=O)OC3CC(C)CCC3C(C)C)c3ccccc3[n+]2C)cc1 (stereo not drawn)	39*	15	3	-5	-4	0	14	9
CCCc1nnc(NC(=O)c2nc(S(=O)(=O)Cc3ccc(C)cc3)ncc2Cl)s1	44*	30	?	9	10	6	77*	53*
Cc1cccn2c(=O)c3cc(C(=O)NCCc4ccccc4)c(=N)n(Cc4ccco4)c3nc12	26*	12	-7	4	1	-2	6	17*
CC(C)C1N=C(c2ccc3c(c2)OCO3)CC(c2ccccc2O)N1 (stereo not drawn)	56*	10	-5	20	10	-1	58*	82*
SMILES	ABHD5 PLIN5 PPI	rCAG binder	Rtt109 HAT inh	ALR inh	LANA-H2A inh	PRMT1 FP inh	ABHD5-PLIN5 conf	HNF4 counter
Cc1cc(C)nc(/N=C2/NC(=O)CS2)n1	-24	2	7	-5	-4	17	·	·
CN(C)CC(C(=O)c1ccccc1)c1ccccc1 (stereo not drawn)	31*	1	7	6	-2	6	13	100*
CC(=O)Nc1ccc(-c2csc(NNC(=O)c3ccc(C)cc3)n2)cc1	-36	19	·	-13	-2	5	·	·
CCCCn1c(=O)cc(N2CCOCC2)[nH]c1=O	25*	1	7	28	-9	13	2	2
COc1ccc(-c2n[nH]c(=S)n2-c2ccc(C)cc2C)cc1	-1	8	6	46	-5	-2	·	·
COC(=O)C12C=C3CC(c4ccc(OC)cc4)=C3C(=O)N1Cc1[nH]c3ccccc3c1C2 (stereo not drawn)	·	9	·	·	·	0	·	·
Cc1cccc(C)c1-n1c(C)cc(/C=C2\NC(=O)NC2=O)c1C	-3	-1	2	61	-2	3	·	·
O=C(NCCc1ccccc1)OCc1cn(Cc2ccc(F)c(F)c2)nn1	·	-2	·	·	·	3	·	·
CC(C)(C)c1ccc(C(=O)NC(=S)Nc2nc3c(s2)CCCC3)cc1	2	2	·	-3	3	0	·	·
CCOc1cccc(=O)c2c(C)n(Cc3ccco3)c(C)c12	24*	15	3	9	0	18	29*	55*
CN1/C(=C/C=C/c2n(C)c3cc([N+](=O)[O-])c([N+](=O)[O-])cc3[n+]2C)C(C)(C)c2ccccc21	34*	22	·	·	·	7	35*	56*
N#Cc1c2n(c3c(=O)n(Cc4ccc(Cl)cc4)cnc13)CCCCC2	8	1	9	·	-3	2	·	·
CC1=CC(C)(C)Nc2ccc(OC(=O)C(C)N3C(=O)c4ccccc4C3=O)cc21 (stereo not drawn)	58*	-3	-1	7	-2	1	90*	24*

Bioassay records (PubChem BioAssay)
